pAkt inh: HTS Assay for Inhibitors of Akt Phophorylation: Primary Screen; Neuro2A IGF-stimulated pAkt S473 HTRF, 20 min; active compounds read low; activity change, % for hits at 50 µM; 360,000 tested, 0.32% active; AID 651550, 2012; in the data active means activity change below about -80%; inconclusive means mostly about -51% to -80%; further: on the % scale 0 is the no-effect control and ±100 the full control effect
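Neuro2A cells in DMEM with 0.5% FBS, overnight at 37 deg C, given compound at single 50 µM final, then IGF (6 nM final) for 20 min at 37 deg C. Lysed; phospho-Akt Ser473 by HTRF after 24 h, 665/615 ratio.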
ClpP mod: qHTS Assay for Activators of ClpP; purified B. subtilis ClpP, FRET peptide cleavage, 20 min; Potency, µM (doses to about 57.5 µM), without a hit: at the top dose activity change, negative = active; 340,000 tested, 1.9% active; AID 651965, 2013; active means well fitted falling curve with a large enough effect; inconclusive means small, poorly fitted or top-dose-only effect; inactive means no such curve, though single readings can be large or run the other way; further: potency means the concentration at half of the fitted maximal effect; the source files actives as falling curves though it sought activators and does not explain the sign; nearly all actives have a fitted effect of over 65% in size
Target sequence (P80244 whole entry, looked up): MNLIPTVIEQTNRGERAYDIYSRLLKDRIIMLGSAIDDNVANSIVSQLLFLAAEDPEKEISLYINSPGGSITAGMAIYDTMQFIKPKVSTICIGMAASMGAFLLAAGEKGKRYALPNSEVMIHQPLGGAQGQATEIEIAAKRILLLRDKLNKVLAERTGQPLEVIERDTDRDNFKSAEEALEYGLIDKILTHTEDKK
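Purified B. subtilis ClpP, 10 microg/mL final in Tris/HCl pH8 with KCl, BSA, glycerol and Tween-20, cleaved an Abz/nitrotyrosine-quenched decapeptide. Fluorescence (ex 320, em 430) was read at 0 and 20 min at room temperature. Delta was normalized to 5.8 microM ADEP and DMSO/no-enzyme controls.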
RXFP1 antagonist: qHTS Assay for Antagonists of the Relaxin Receptor RXFP1; Relaxin receptor 1 (Homo sapiens), Q9HBX9; HEK293-RXFP1, relaxin-stimulated cAMP HTRF, 30 min; active compounds read low; activity change, negative = inhibition, % at 57.5 µM; 350,000 tested, 0.59% active; AID 1259400, 2018;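 active means activity change of -60% or lower, but not beyond a set lower limit; inconclusive means change between -60% and -40%, or beyond the set limit; inactive means change above -40%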; further: on the % scale 0 is the no-effect control and ±100 the full control effect
gsp ag: qHTS for Agonist of gsp, the Etiologic Mutation Responsible for Fibrous Dysplasia/McCune-Albright Syndrome: qHTS; gsp mutant cells, cAMP HTRF, 30 min; Potency, µM (doses to about 76.9 µM), for the others: at the highest dose activation (cAMP increase), most hits filed as activators; 340,000 tested, 0.13% active; active means well fitted activation curve with a large enough effect; inconclusive means small, poorly fitted or top-dose-only effect, or another doubt; inactive means no such curve, though single readings can be large or run the other way; cell line not stated here;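 further: phosphodiesterase inhibitor Ro 20-1724 added with compounds to block cAMP breakdown; potency means the concentration at half of the fitted maximal effect; nearly all actives have a fitted effect of over 60% in size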
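Cells in DMEM/10% FBS with G418 were pretreated with compounds in DMSO plus […] (300 uM stock) for 30 min at 37C. cAMP was measured by HTRF (cAMP-d2 plus anti-cAMP antibody-K) after 30 min at room temperature.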
RXFP1 ag: qHTS Assay for Agonists of the Relaxin Receptor RXFP1 | Relaxin receptor 1 (Homo sapiens), Q9HBX9 | HEK293T-RXFP1 cAMP TR-FRET, 30 min; response scale: percent of porcine relaxin response, buffer zero | Potency, µM (doses to about 57.5 µM), inactives show at the top dose activation, most hits filed as activators | 370,000 tested, 0.3% active | AID 2676, 2010; active means well fitted activation curve with a large enough effect; inconclusive means small, poorly fitted or top-dose-only effect; further: potency means the concentration at half of the fitted maximal effect; on the % scale 0 is the no-effect control and ±100 the full control effect; nearly all actives have a fitted effect of over 60% in size
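cAMP rise read by TR-FRET after 30 min, 37C compound exposure (up to 58 uM) in RXFP1-transfected HEK293 cells with Ro 20174 present. EC50 from Hill-equation fits, with 29 nM porcine relaxin as 100% and buffer as basal.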
gsp antag: qHTS for Antagonists of gsp, the Etiologic Mutation Responsible for Fibrous Dysplasia/McCune-Albright Syndrome: qHTS; gsp-mutant cells, cAMP HTRF, 30 min; Potency, µM (titrated, usually from 76.9 µM), inactives show top-dose activity change, negative = inhibition, hits mostly inhibitors; 340,000 tested, 0.4% active; calls by dose curve; cell line not stated here;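 further: intracellular cAMP measured with PDE inhibitor Ro 20-1724 present during compound exposure; potency means the concentration at half of the fitted maximal effect; on the % scale 0 is the no-effect control and ±100 the full control effect; nearly all actives have a fitted effect of over 65% in size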
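HTRF cAMP measurement after 30 min RT detection following 30 min, 37C compound treatment alongside […] (added as 300 uM solution) in G418-selected cells seeded at 2000/well and grown 16–24 h.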
An asterisk follows results filed as active; [ ] = dose if it differs, or a comment. Only some compounds are listed: those with a hit (about 2.7% of all), similar ones and a draw of the others.

CS(=O)(=O)N(CC(=O)NCCSCc1ccccc1)c1ccccc1Br was read as pAkt inh inactive, ClpP mod 1%, RXFP1 antagonist -6, gsp ag inconclusive, RXFP1 ag 0% and gsp antag -14%.
`CCOC(=O)N1CCN(c2ncnc3c2[nH]c2ccc(F)cc23)CC1` gave pAkt inh inactive, ClpP mod inconclusive, RXFP1 antagonist -3, gsp ag -29%, RXFP1 ag 1% and gsp antag inconclusive.
Screening O=C(N/N=C/c1cn(-c2cccs2)nc1-c1ccccc1)c1ccccc1O returned pAkt inh inactive, ClpP mod inconclusive, RXFP1 antagonist -88*, gsp ag -8%, RXFP1 ag 2% and gsp antag 28µM*.
For Nc1ccc2nc(-c3ccccn3)[nH]c2c1 the results were pAkt inh inactive, ClpP mod 32µM*, RXFP1 antagonist 0, gsp ag 13%, RXFP1 ag 1% and gsp antag -22%.
For CC(C)c1ccc(OCC(=O)Nc2cccc(C(=O)Nc3ccccc3C(=O)O)c2)cc1 the results were pAkt inh inactive, ClpP mod -1%, RXFP1 antagonist -66*, gsp ag 0%[15.4 µM], RXFP1 ag 0% and gsp antag -7%.
`CCOC(=O)c1sc(NC(=O)c2c(OC)cccc2OC)nc1C` gave pAkt inh -119%*, ClpP mod -3%, RXFP1 antagonist 2, gsp ag 0%, RXFP1 ag 0% and gsp antag -9%.
`O=C(N/N=C1\CCCCc2ccccc21)c1ccccn1` gave pAkt inh inactive, RXFP1 antagonist -65*, gsp ag 5%[15.4 µM], RXFP1 ag 1% and gsp antag -1%.
For O=C(COc1ccc2c3c(c(=O)oc2c1)CCC3)NCC(O)c1ccccc1 (stereo not given) the results were pAkt inh inactive, ClpP mod inconclusive, RXFP1 antagonist 5, gsp ag -29%, RXFP1 ag 25% and gsp antag 3%.
O=S(=O)(c1ccccc1)N1CCCCC1CCc1ccccc1 (stereo not given) was read as pAkt inh inactive, ClpP mod 1%, RXFP1 antagonist 1, gsp ag 2%[15.4 µM] and gsp antag inconclusive.
Cc1ccc(-c2nnc(/C=C/c3ccccc3)o2)cc1 was read as pAkt inh inactive, ClpP mod inconclusive, RXFP1 antagonist -19, gsp ag -31%, RXFP1 ag 0% and gsp antag 14%.
`CC(C)=C1C(=O)NN(c2ccc(F)c(Cl)c2)C1=O` gave pAkt inh inactive, ClpP mod -3%, RXFP1 antagonist -7, gsp ag -18%, RXFP1 ag -3% and gsp antag 3%.
NC(=O)CC12CC3CC(C1)CC(CC(N)=O)(C3)C2 was read as pAkt inh -82%*, ClpP mod 1%, RXFP1 antagonist -1, gsp ag -29%, RXFP1 ag 1% and gsp antag -7%.
`COc1ccc(C)cc1N(C(=O)COc1ccccc1)c1nc2ccccc2s1` gave pAkt inh inactive, ClpP mod 10µM*, gsp ag -38%, RXFP1 ag -3% and gsp antag -7%.
COc1ccccc1NC(=O)CSc1nnc(NC(=O)NC2CCCCC2)s1 was read as ClpP mod -1%, RXFP1 antagonist -9 and RXFP1 ag 1%.
Fc1ccc(Cn2cccc2C2=NC(c3ccccc3)CO2)cc1 (stereo not given) was read as pAkt inh inactive, ClpP mod 20µM*, RXFP1 antagonist -6, gsp ag 13%, RXFP1 ag 0% and gsp antag 0%.
C[C@]12CC[C@H](O)CC1=CCC1C2CC[C@@]2(C)C1CC[C@@H]2NCc1ccccc1 (stereo not given in full) was read as pAkt inh inactive, ClpP mod -1%, RXFP1 antagonist 0 and gsp ag -18%.
`O=C(/C(=N\Nc1ccc([N+](=O)[O-])cc1)Sc1nnnn1-c1ccccc1)c1ccccc1` gave pAkt inh inactive, ClpP mod -2%, RXFP1 antagonist -7, gsp ag -61%, RXFP1 ag 1% and gsp antag inconclusive.
`CNC(=S)NNC(=O)Cc1ccc(OC)cc1` gave pAkt inh inactive, ClpP mod 28µM*, RXFP1 antagonist 14, gsp ag -6%[15.4 µM], RXFP1 ag 1% and gsp antag 5%.
For CCOC(=O)C(=CNc1ccccc1C)C(=O)OCC the results were pAkt inh inactive, ClpP mod -1%, RXFP1 antagonist -15, gsp ag 35%, RXFP1 ag 3% and gsp antag 20µM*.
`CC(C)C1N=C2c3ccccc3N=C(SCC(=O)NCCc3ccc(S(N)(=O)=O)cc3)N2C1=O` (stereo not given) gave pAkt inh inactive, ClpP mod 32µM*, RXFP1 antagonist -26, gsp ag -5%, RXFP1 ag 0% and gsp antag 18%.
For CSc1cc(/C=N/O)c(SC)s1 the results were pAkt inh -116%*, ClpP mod -8%, RXFP1 antagonist -8, gsp ag -3%, RXFP1 ag 7% and gsp antag 2%.
Screening CCOC(=O)N1CCC(NC(=O)c2cnn(-c3ccc(OC)cc3)c2C2CCN(C(=O)OC(C)(C)C)CC2)CC1 returned ClpP mod 1%, RXFP1 antagonist -14 and RXFP1 ag 2%.
`CC1CC(C)CN(c2oc(-c3ccccc3Cl)nc2C#N)C1` (stereo not given) gave pAkt inh inactive, ClpP mod 11µM*, RXFP1 antagonist 14, gsp ag -7%, RXFP1 ag 3% and gsp antag -5%.
NCCNC(=O)Cc1ccc(NC(=O)Cc2ccc(Nc3ncnc4c3ncn4[C@@H]3O[C@H](CO)[C@@H](O)[C@H]3O)cc2)cc1 was read as pAkt inh inactive, ClpP mod 4%, RXFP1 ag 1.4µM* and gsp antag 16%.
`Cc1cc(=O)oc2cc(OCC(=O)N3CCCC(C)C3)ccc12` (stereo not given) gave ClpP mod 32µM*, RXFP1 antagonist -11, gsp ag 3%, RXFP1 ag -1% and gsp antag -14%.
Screening c1ccc2c(c1)CCCN2 returned ClpP mod -1%.
`CCN1CCN(c2c(S(=O)(=O)c3ccc(Cl)cc3)cnc3ccccc23)CC1` gave ClpP mod 0%, RXFP1 antagonist 9 and RXFP1 ag 6%.
`CCN(CC)CCn1c(SCC(=O)Nc2cccc(OC)c2)nc2c(sc3ccccc32)c1=O` gave pAkt inh inactive, RXFP1 antagonist -24, gsp ag -5%[15.4 µM], RXFP1 ag 1% and gsp antag -17%.

Screens (PubChem)
